From PubChem BioAssay AID2284185 (EPA ToxCast)
The source made the active and inactive calls. Rule for the calls: active = hit-call score of the fitted dose curve at least 0.9, where 1 is the maximum; inactive = score below 0.9.

Molecular target: human Dopamine Receptor D4.2 Antagonism, DRD4 (gene 1815) (UniProt P21917)
Experiment: ERF_TW_GPCR_hDRD4: Eurofins (ERF) G Protein-Coupled Receptor (GPCR) Radioligand Binding LeadHunter Assay for human Dopamine Receptor D4.2 Antagonism
Procedure: ERF_TW_GPCR_hDRD4 is a biochemical, single-readout assay that uses extracted gene-proteins in a cell-free assay. Measurements were taken 2 hour after chemical dosing in a 96-well plate. See D4.2 Human Dopamine GPCR Binding (Antagonist Radioligand) Assay, Panlabs.ERF_TW_GPCR_hDRD4 is an assay component calculated from the ERF_TW_GPCR_hDRD4 assay. It is designed to measure radioligand binding using a type of binding reporter as detected by scintillation counting with radiometry technology.Data from the assay component ERF_TW_GPCR_hDRD4 was analyzed at the assay endpoint, ERF_TW_GPCR_hDRD4, in the positive analysis fitting direction relative to DMSO as the negative control and baseline of activity. Using a type of binding reporter, loss-of-signal activity can be used to understand changes in binding as they relate to gene DRD4. To generalize the intended target to other relatable targets, this assay endpoint is annotated to the gpcr intended target family, where the subfamily is dopamine.
Human recombiant cells are prepared in Tris-HCl buffer pH 7.4. A 24 ug aliquot is incubated with 0.5 nM [3H] Spiperone for 2 hours at 25C. Non-specific binding is estimated in the presence of 10 uM Haloperidol.

Sequence of human Dopamine Receptor D4.2 Antagonism, DRD4 (gene 1815) (P21917 whole entry, looked up): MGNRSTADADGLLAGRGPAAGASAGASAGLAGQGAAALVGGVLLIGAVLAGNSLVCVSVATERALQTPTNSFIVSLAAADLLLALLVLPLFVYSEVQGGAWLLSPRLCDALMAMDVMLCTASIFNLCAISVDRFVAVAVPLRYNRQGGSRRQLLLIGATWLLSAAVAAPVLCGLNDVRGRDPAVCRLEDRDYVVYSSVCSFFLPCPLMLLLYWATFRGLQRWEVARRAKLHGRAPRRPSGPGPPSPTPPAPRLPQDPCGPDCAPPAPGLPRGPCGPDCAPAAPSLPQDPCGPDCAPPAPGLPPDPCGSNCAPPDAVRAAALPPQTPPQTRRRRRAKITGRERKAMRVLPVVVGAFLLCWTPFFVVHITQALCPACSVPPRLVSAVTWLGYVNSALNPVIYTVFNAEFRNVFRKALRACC

Row | SMILES | AC50
1 | O=C(/C=C/c1ccc(O)cc1)CC(=O)/C=C/c1ccc(O)cc1 | 1120 nM (active)
